Data from the supplement of paper PMC6518042.

Each molecule was assayed on Pectobacterium parmentieri SCC3193 (assay: DuctApe activity index (growth/respiration on compound as sole nutrient source, blank-subtracted) (activity index (0-3)); higher = stronger utilization of the compound, active = 3 or more). Conditions: nutrient role (plate category): carbon.
Description: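 Biolog Phenotype Microarray plates PM1, PM2A (carbon), PM3 (nitrogen) and PM4 (phosphorus/sulfur) inoculated with P. parmentieri SCC3193 in M9-C minimal salts medium with Biolog dye A, and read in the OmniLog for 46 h. Each well was tested in triplicate and the experiment was run twice. DuctApe computed a blank-subtracted activity index (AV, 0-3) from the mean curves; growth is positive at AV >= 3 and negative at AV <= 2.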
With `NCC(=O)O` [Glycine] the DuctApe activity index was 0 (inactive).
With `O=C(O)C(=O)O` [Oxalic acid] the DuctApe activity index was 0 (inactive).
In the case of `C/C=C/C=C/C(=O)O` [Sorbic acid], the DuctApe activity index is reported as 0 (inactive).
With `NC(=O)CCC(=O)O` [Succinamic acid] the DuctApe activity index was 3 (active).
With `O=P(O)(O)OC[C@H](O)CO` (racemic) [DL-a-Glycerol Phosphate] the DuctApe activity index was 3 (active).
`N[C@H](CC(=O)O)C(=O)O` [D-Aspartic acid] was tested, and the DuctApe activity index was 3 (active).
For `OCC(O)C(O)C(O)CO` (stereo not given) [Adonitol], the DuctApe activity index was 1 (inactive).
For `O=C[C@H](O)[C@@H](O)[C@H](O)[C@H](O)COP(=O)(O)O` [D-Glucose-6-Phosphate], the DuctApe activity index was 3 (active).
For `Nc1ncnc2c1ncn2[C@H]1C[C@H](O)[C@@H](CO)O1` [2`-Deoxyadenosine], the DuctApe activity index was 1 (inactive).
In the case of `NCC(=O)N[C@@H](CCC(=O)O)C(=O)O`, the DuctApe activity index is reported as 0 (inactive).
For `OC1OC[C@@H](O)[C@H](O)[C@H]1O` (stereo partly drawn) [D-Xylose], the DuctApe activity index was 3 (active).
For `O=C1O[C@@H]([C@H](O)CO)[C@H](O)[C@H]1O` [D-Galactonic acid-g-Lactone], the DuctApe activity index was 3 (active).
With `CC(C)[C@H](N)C(=O)O` [L-Valine] the DuctApe activity index was 0 (inactive).
For `O=C(CO)CO` [Dihydroxyacetone], the DuctApe activity index was 1 (inactive).
`OC[C@@H](O)C(O)[C@H](O)CO` [D-Arabitol] was tested, and the DuctApe activity index was 0 (inactive).
`OCC1(O)OC[C@H](O)[C@@H](O)[C@@H]1O` (stereo partly drawn) [L-Sorbose] was tested, and the DuctApe activity index was 0 (inactive).
With `CC(=O)C(=O)O` [Pyruvic acid] the DuctApe activity index was 3 (active).
With `NCC(=O)N[C@@H](CC(=O)O)C(=O)O` the DuctApe activity index was 0 (inactive).
With `O=c1[nH]cnc2c1ncn2[C@@H]1O[C@H](CO)[C@@H](O)[C@H]1O` [Inosine] the DuctApe activity index was 1 (inactive).
In the case of `CC(=O)N[C@@H]1[C@@H](O)[C@H](O)[C@@H](CO)O[C@@H]1O` [N-Acetyl-D-Glucosamine], the DuctApe activity index is reported as 3 (active).

Same assay, conditions: nutrient role (plate category): nitrogen
For `NCC(=O)O` [Glycine], the DuctApe activity index was 0 (inactive).
With `N[C@H](CC(=O)O)C(=O)O` [D-Aspartic acid] the DuctApe activity index was 2 (inactive).
`N[C@H](CCC(=O)O)C(=O)O` [D-Glutamic acid] was tested, and the DuctApe activity index was 0 (inactive).
For `N[C@@H](Cc1c[nH]c2ccccc12)C(=O)O` [L-Tryptophan], the DuctApe activity index was 1 (inactive).
In the case of `NCC(=O)N[C@@H](CCC(=O)O)C(=O)O`, the DuctApe activity index is reported as 1 (inactive).
`CC(C)[C@H](N)C(=O)O` [L-Valine] was tested, and the DuctApe activity index was 0 (inactive).
With `C[C@H](N)C(=O)N[C@@H](CCC(=O)O)C(=O)O` the DuctApe activity index was 1 (inactive).
In the case of `CCCCN` [N-Butylamine], the DuctApe activity index is reported as 0 (inactive).
With `O=c1[nH]cnc2c1ncn2[C@@H]1O[C@H](CO)[C@@H](O)[C@H]1O` [Inosine] the DuctApe activity index was 0 (inactive).
In the case of `CC(=O)N[C@@H]1[C@@H](O)[C@H](O)[C@@H](CO)O[C@@H]1O` [N-Acetyl-D-Glucosamine], the DuctApe activity index is reported as 3 (active).

Same assay, conditions: nutrient role (plate category): phosphate & sulphur
In the case of `O=P(O)(O)OC[C@H](O)CO` (racemic) [DL-a-Glycerol Phosphate], the DuctApe activity index is reported as 1 (inactive).
`NCCOP(=O)(O)O` [O-Phosphoryl-Ethanolamine] was tested, and the DuctApe activity index was 1 (inactive).
In the case of `O=C(O)[C@H](O)[C@@H](O)[C@H](O)[C@H](O)COP(=O)(O)O` [6-Phospho-Gluconic acid], the DuctApe activity index is reported as 2 (inactive).
For `O=C[C@H](O)[C@@H](O)[C@H](O)[C@H](O)COP(=O)(O)O` [D-Glucose-6-Phosphate], the DuctApe activity index was 2 (inactive).
In the case of `CSC[C@H](N)C(=O)O` [S-Methyl-L-Cysteine], the DuctApe activity index is reported as 1 (inactive).
With `NCCS(=O)(=O)O` [Taurine] the DuctApe activity index was 1 (inactive).
With `O=C(O)C(O)COP(=O)(O)O` [D-3-Phospho-Glyceric acid] the DuctApe activity index was 2 (inactive).
With `O=C(O)C(CO)OP(=O)(O)O` [D-2-Phospho-Glyceric acid] the DuctApe activity index was 2 (inactive).
For `C[C@H](CCC(=O)NCCS(=O)(=O)O)[C@H]1CC[C@H]2[C@@H]3[C@H](O)C[C@@H]4C[C@H](O)CC[C@]4(C)[C@H]3C[C@H](O)[C@]12C` [Taurocholic acid], the DuctApe activity index was 2 (inactive).
In the case of `Nc1ccn([C@@H]2O[C@H](COP(=O)(O)O)[C@@H](O)[C@H]2O)c(=O)n1` [Cytidine 5`-Monophosphate], the DuctApe activity index is reported as 1 (inactive).
